Active and inactive are the calls of the source.
Columns and labels:
[1] = optical density shifts of acrAB sulA E. coli – strain DRC41, OD650, 48 h, E. coli filamentation inducer project, primary screen (AID 1152); details: higher = more signal, called active from +8 up or from −8 down;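 further: E. coli MC1000 strain DRC41 lacking acrAB efflux pump and sulA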
[2] = probe aLefty1 binding on compound microarray – biochemical, small-molecule microarray, 635/667 nm fluorescence, primary screen (AID 1153); details: higher = more signal;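 further: score merges spot fluorescence with signal-to-noise ratio from the scanned slide images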
[3] = plasmodial surface anion channel blockers, osmotic lysis – cell-based, P. falciparum Indochina, OD700, 1 h, primary screen (AID 1154); details: P. falciparum Indochina infected RBC osmotic lysis, higher = more signal, called active from +8 up or from −8 down
[4] = plasmodial surface anion channel blockers, osmotic lysis – cell-based, P. falciparum Indochina, OD700, 2 h, primary screen (AID 1155);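 further: lysis reports solute entry through the parasite surface anion channel PSAC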; details: P. falciparum Indochina infected erythrocytes, higher = more signal, called active from +8 up or from −8 down
[5] = changes in parasitized red cell lysis, either direction – P. falciparum Indochina, OD700, 3 h, PSAC antagonist project, primary screen (AID 1156); details: P. falciparum-infected erythrocytes, osmotic lysis, higher = more signal, called active from +8 up or from −8 down
[6] = plasmodial surface anion channel blockers, osmotic lysis – cell-based, P. falciparum Indochina, OD700, 18 h, primary screen (AID 1157); details: P. falciparum Indochina infected erythrocytes, osmotic lysis OD700, 18 h; higher = more signal, called active from +8 up or from −8 down
[7] = S6 kinase pathway phospho-S6 level changes – cell-based, A549, cytoblot, luminescence, serum-stimulated, primary screen (AID 1158); details: 5 h, higher = more signal;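 further: serum-stimulated A549 lung adenocarcinoma cells; signal is phosphorylated S6 detected by cytoblot immunostaining with HRP secondary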
[8] = molecular target: NADPH oxidase 2 (Homo sapiens) (UniProt P04839); experiment: compounds shifting NOX2 Amplex Red fluorescence – cell-based, HEK293-NOX2, PMA-stimulated, NOX inhibitor project, primary screen (AID 1159); details: 45 min, higher = more signal, called active from +8 up or from −8 down; further: test concentration not given here
Chain of NADPH oxidase 2 (Homo sapiens) (P04839 whole entry, looked up): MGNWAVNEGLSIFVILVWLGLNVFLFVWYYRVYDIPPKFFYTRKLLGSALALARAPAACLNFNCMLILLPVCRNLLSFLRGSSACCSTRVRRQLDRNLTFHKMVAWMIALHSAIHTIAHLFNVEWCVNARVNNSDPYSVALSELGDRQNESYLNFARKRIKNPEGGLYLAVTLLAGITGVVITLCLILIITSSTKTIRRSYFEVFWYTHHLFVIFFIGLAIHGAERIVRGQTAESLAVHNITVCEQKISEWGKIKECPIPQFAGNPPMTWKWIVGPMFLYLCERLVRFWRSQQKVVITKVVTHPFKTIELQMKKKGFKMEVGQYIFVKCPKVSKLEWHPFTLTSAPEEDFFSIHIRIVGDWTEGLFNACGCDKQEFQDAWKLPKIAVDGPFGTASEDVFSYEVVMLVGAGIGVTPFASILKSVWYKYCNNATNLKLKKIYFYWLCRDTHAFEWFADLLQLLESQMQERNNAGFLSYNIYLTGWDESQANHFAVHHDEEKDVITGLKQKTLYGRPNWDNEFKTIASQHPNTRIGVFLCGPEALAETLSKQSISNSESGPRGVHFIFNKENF

[9] = molecular target: NADPH oxidase 4 (Homo sapiens) (UniProt Q9NPH5); experiment: compounds shifting NOX4 Amplex Red fluorescence – cell-based, HEK293-NOX4, tetracycline-induced, NOX inhibitor project, primary screen (AID 1160); details: HEK293-NOX4, Amplex Red H2O2 fluorescence, 45 min; higher = more signal, called active from +8 up or from −8 down
Chain of NADPH oxidase 4 (Homo sapiens) (Q9NPH5 whole entry, looked up): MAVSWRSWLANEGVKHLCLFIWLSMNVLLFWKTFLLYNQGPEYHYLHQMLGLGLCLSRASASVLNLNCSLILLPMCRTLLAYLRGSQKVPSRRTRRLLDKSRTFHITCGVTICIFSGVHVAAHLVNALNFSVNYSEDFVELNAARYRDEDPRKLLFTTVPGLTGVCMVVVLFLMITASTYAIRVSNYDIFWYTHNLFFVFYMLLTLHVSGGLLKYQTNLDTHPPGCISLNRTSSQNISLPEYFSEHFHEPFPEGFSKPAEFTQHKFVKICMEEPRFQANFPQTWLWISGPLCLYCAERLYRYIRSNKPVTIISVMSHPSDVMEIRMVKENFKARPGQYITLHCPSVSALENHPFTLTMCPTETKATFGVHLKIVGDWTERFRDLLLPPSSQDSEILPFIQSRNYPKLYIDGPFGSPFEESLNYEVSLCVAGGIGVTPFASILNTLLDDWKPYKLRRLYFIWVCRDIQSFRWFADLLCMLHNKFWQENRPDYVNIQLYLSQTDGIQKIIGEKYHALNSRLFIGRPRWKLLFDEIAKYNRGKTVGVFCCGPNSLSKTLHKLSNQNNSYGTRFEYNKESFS

[10] = molecular target: NADPH oxidase 5 (Homo sapiens) (UniProt Q96PH1); experiment: compounds shifting NOX5 Amplex Red fluorescence – cell-based, HEK293-NOX5, NOX inhibitor project, primary screen (AID 1161); details: HEK293-NOX5, ionomycin, 45 min, higher = more signal
Chain of NADPH oxidase 5 (Homo sapiens) (Q96PH1 whole entry, looked up): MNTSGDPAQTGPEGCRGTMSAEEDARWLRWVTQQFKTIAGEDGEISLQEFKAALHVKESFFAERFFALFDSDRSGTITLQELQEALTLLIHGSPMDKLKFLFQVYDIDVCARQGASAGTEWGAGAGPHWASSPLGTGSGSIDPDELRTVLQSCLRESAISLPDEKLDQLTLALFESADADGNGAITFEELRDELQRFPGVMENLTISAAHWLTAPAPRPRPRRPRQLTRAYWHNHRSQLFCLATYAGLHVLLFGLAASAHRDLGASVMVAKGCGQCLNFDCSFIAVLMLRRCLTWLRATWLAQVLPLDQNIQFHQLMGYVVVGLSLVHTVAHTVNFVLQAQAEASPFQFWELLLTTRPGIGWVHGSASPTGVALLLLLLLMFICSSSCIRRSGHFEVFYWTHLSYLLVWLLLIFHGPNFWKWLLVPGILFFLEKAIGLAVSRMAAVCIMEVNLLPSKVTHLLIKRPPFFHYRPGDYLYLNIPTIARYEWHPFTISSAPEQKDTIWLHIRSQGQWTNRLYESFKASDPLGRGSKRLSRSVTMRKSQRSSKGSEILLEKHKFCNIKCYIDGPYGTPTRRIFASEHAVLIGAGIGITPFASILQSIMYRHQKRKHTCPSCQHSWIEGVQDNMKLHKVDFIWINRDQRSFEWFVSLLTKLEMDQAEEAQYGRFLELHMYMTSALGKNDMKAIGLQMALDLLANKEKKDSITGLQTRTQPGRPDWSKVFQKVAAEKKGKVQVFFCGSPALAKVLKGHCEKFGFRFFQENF

Compound | z-score [1] | composite z-score [2] | z-score [3] | z-score [4] | z-score [5] | z-score [6] | z-score [7] | z-score [8] | z-score [9] | z-score [10]
O=C1OC[C@@H](c2ccccc2)n2cc(/C=C/c3ccccc3)cc21 | 0.989 (inactive) | -0.0868 | 16.3 (active) | 0.408 (inactive) | 2.6 (inactive) | -1.8 (inactive) | 0.693 | 0.0419 (inactive) | 0.618 (inactive) | -0.408
C=CCOC(=O)[C@H]1[C@@H]2C(=O)O[C@@H](c3ccccc3)[C@@H](c3ccccc3)N2[C@@H](c2ccc(OCCOC(=O)[C@@H]3C[C@@H]4C(=O)N[C@@H](Cc5ccccc5)C(=O)N4[C@@H]3c3ccc(O)cc3)cc2)[C@]12C(=O)Nc1ccc(I)cc12 | -0.402 (inactive) | 0.861 | 4.04 (inactive) | 2.18 (inactive) | 2.04 (inactive) | 1.38 (inactive) | -0.674 | 0.972 (inactive) | -1.15 (inactive) | 0.885
C=C[C@@H](CO)NS(=O)(=O)c1ccc(Br)cc1 | 3.75 (inactive) | -0.239 | -0.398 (inactive) | -0.68 (inactive) | -1.12 (inactive) | -1.81 (inactive) | 1.36 | 0.908 (inactive) | 1.05 (inactive) | 1.44
C[C@@]1([C@@H](NS(=O)(=O)c2cccc3cccnc23)c2ccc(-c3ccccc3)cc2)C[C@H]1C1CCCCC1 | -2.47 (inactive) | 1.31 | 0.668 (inactive) | 0.367 (inactive) | 1.39 (inactive) | 0.691 (inactive) | -0.79 | 0.168 (inactive) | -0.61 (inactive) | -1.99
COCCCNC(=O)[C@@]1(c2ccc([N+](=O)[O-])cc2)CC(=O)N(C2CCCCC2)[C@@H]1c1ccc(CO)cc1I | 0.725 (inactive) | -0.208 | 12.6 (active) | 1.35 (inactive) | 3.44 (inactive) | 1.11 (inactive) | 0.107 | 1.78 (inactive) | 0.381 (inactive) | 2.07
[N-]=[N+]=NCc1ccccc1C[C@@]1(C(=O)NCCN2CCOCC2)N=C(c2ccc(OCCCO)cc2)O[C@@H]1c1ccccc1 | -1.58 (inactive) | 0.546 | 25.3 (active) | 11.7 (active) | 1.44 (inactive) | 1.65 (inactive) | -0.28 | -1.48 (inactive) | 0.731 (inactive) | 1.27
C=C(C(=O)CC[C@H](OC(=O)c1ccccc1-c1ccccc1C(=O)O)c1ccc(OCCO)cc1)C(C)C | -0.0716 (inactive) | 0.235 | 11.6 (active) | 1.77 (inactive) | 2.09 (inactive) | 0.92 (inactive) | -0.154 | 0.357 (inactive) | -0.446 (inactive) | -2.12
[N-]=[N+]=Nc1ccccc1C[C@@]1(C(=O)NCC(O)CO)N=C(c2ccc(OCCCO)cc2)O[C@@H]1c1ccccc1N=[N+]=[N-] (stereo not given in full) | -0.193 (inactive) | -0.281 | 30.3 (active) | 29.2 (active) | 0.0029 (inactive) | 8.12 (active) | 0.191 | -1.55 (inactive) | 0.776 (inactive) | 1.85
C=CC[C@]1(C(=O)NCC(O)CO)N=C(c2ccc(OCCCO)cc2)O[C@H]1c1ccccc1CN=[N+]=[N-] (stereo not given in full) | 0.0715 (inactive) | 0.104 | 15.7 (active) | 1.44 (inactive) | 4.83 (inactive) | 0.839 (inactive) | -0.99 | 0.871 (inactive) | 0.0808 (inactive) | -0.704
COC(=O)C(CC#Cc1ccc2c(c1)[C@]1(C(=O)N2)[C@H](C(=O)N2CCCCCCC2)[C@H]2C(=O)O[C@H](c3ccccc3)[C@H](c3ccccc3)N2[C@@H]1c1ccc(OCCO)cc1)C(=O)OC | -0.215 (inactive) | 3.14 | 13.7 (active) | 2.51 (inactive) | -5.71 (inactive) | 0.588 (inactive) | -0.779 | 0.985 (inactive) | 0.827 (inactive) | 1.6
